The source of these data is PubChem BioAssay.

Molecules are shown by their SMILES. Calls of active or inactive are those of the source.

Test [1] concerns the target NADPH oxidase 4 (Homo sapiens) (UniProt Q9NPH5). Description: compounds shifting NOX4 Amplex Red fluorescence – cell-based, HEK293-NOX4, tetracycline-induced, NOX inhibitor project, primary screen (AID 1160). The note with it: HEK293-NOX4, Amplex Red H2O2 fluorescence, 45 min; higher = more signal, called active from +8 up or from −8 down.
The target in test [2] is NADPH oxidase 5 (Homo sapiens) (UniProt Q96PH1). Description: compounds shifting NOX5 Amplex Red fluorescence – cell-based, HEK293-NOX5, NOX inhibitor project, primary screen (AID 1161). The conditions noted are these: HEK293-NOX5, ionomycin, 45 min, higher = more signal.
Test [3] can be described thus: compound effects on lung adenocarcinoma cell viability – A549, calcein-AM fluorescence, 48 h, basal, profiling panel (AID 1162). Further: test concentration not given here. The conditions noted are these: higher = more signal.
Test [4] in a line: compound effects on differentiated 3T3-L1 adipocyte viability – cell-based, 3T3-L1 adipocytes, calcein-AM fluorescence, 48 h, basal, profiling panel (AID 1163). Further: test concentration not given here. The conditions noted are these: 3T3-L1 adipocytes viability, higher = more signal.
Test [5] in a line: compound effects on hepatocellular carcinoma cell viability – HepG2, calcein-AM fluorescence, 48 h, basal, profiling panel (AID 1164). Further: test concentration not given here. The conditions noted are these: higher = more signal.
Test [6] can be described thus: compound effects on multiple myeloma cell viability – MM1S, calcein-AM fluorescence, 48 h, basal, profiling panel (AID 1165).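 Further: viability of MM1S multiple myeloma cells under basal unstimulated conditions; test concentration not given here.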 The note with it: higher = more signal.
Test [7] in a line: calcein-AM signal in unstimulated myeloma cells – cell-based, calcein-AM fluorescence, 48 h, PK04 Diversity Set, profiling panel (AID 1166).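 Further: cells grown under basal conditions without added stimulus; test concentration not given here.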 The conditions noted are these: RPMI8226 myeloma viability, higher = more signal.
The nature of test [8]: JC-1 mitochondrial signal, unstimulated HepG2 cells – cell-based, JC-1 fluorescence, 24 h, 100 nL compound, profiling panel (AID 1167). Further: test concentration not given here. The conditions noted are these: HepG2 mitochondrial potential, higher = more signal.
Test [9] is described as follows: JC-1 mitochondrial signal, unstimulated adipocytes – cell-based, JC-1 fluorescence, 3T3-L1 adipocytes, 24 h, 100 nL compound, profiling panel (AID 1168). Further: test concentration not given here. The note with it: JC-1 mitochondrial fluorescence, higher = more signal, called active from +8 up or from −8 down.
A short description of test [10]: JC-1 mitochondrial signal, unstimulated myeloma cells – cell-based, JC-1 fluorescence, RPMI8226, 24 h, 100 nL compound, profiling panel (AID 1169). Further: test concentration not given here. The conditions noted are these: JC-1 mitochondrial potential fluorescence, higher = more signal.
The nature of test [11]: JC-1 mitochondrial signal, unstimulated MM1S myeloma – cell-based, JC-1 fluorescence, 24 h, 100 nL compound, profiling panel (AID 1170). Further: test concentration not given here. The conditions noted are these: MM1S mitochondrial potential, higher = more signal.
Test [12] in a line: resazurin metabolic signal in A549 cells – cell-based, resazurin fluorescence, 24 h, PK04 Diversity Set, profiling panel (AID 1171). Further: test concentration not given here. The note with it: A549 viability, higher = more signal, called active from +8 up or from −8 down. (Resazurin is reduced to fluorescent resorufin, in cell work by metabolically active cells.)
Test [13] can be described thus: resazurin metabolic signal in HepG2 cells – cell-based, resazurin fluorescence, 24 h, PK04 Diversity Set, profiling panel (AID 1172). Further: test concentration not given here. The conditions noted are these: HepG2 viability, higher = more signal.
Test [14] is described as follows: budding yeast growth changes without added modifier – OD600, strain BY4716, 24 h, basal condition, primary screen (AID 1173). The note with it: S. cerevisiae BY4716 growth, OD600, 24 h; higher = more signal, called active from +8 up or from −8 down.
Test [15] can be described thus: viability profiling in MM1S myeloma cells – cell-based, resazurin fluorescence, basal, 24 h, PK04 Diversity Set, profiling panel (AID 1174). Further: test concentration not given here. The conditions noted are these: higher = more signal, called active from +8 up or from −8 down.
Test [16] deals with Dihydroorotate dehydrogenase (quinone), mitochondrial (Plasmodium falciparum (isolate 3D7)) (UniProt Q08210). Description: inhibition of P. falciparum DHODH – biochemical, C-terminal His tag, absorbance 600 nm, primary screen (AID 1175).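 Further: recombinant parasite enzyme with a five histidine tag at its C terminus; test concentration not given here.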 The note with it: PfDHODH enzyme, DCIP absorbance 600 nm; higher = more signal, called active from +8 up or from −8 down.
Test [17] in a line: growth modulation of vineyard yeast isolate – strain RM11-1a, OD600, basal, 24 h, primary screen (AID 1177).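 Further: cultures grown under basal conditions with no added stressor; test concentration not given here.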 The note with it: S. cerevisiae RM11-1a growth, OD600, 24 h; higher = more signal, called active from +8 up or from −8 down.
Test [18] is described as follows: growth of efflux-deficient E. coli DRC39 – strain DRC39, OD650, 24 h, E. coli filamentation inducers, primary screen (AID 1178).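 Further: growth measured as culture turbidity by optical density at 650 nm; test concentration not given here.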 The note with it: E. coli DRC39 acrAB, higher = more signal, called active from +8 up or from −8 down.
Test [19] can be described thus: growth of efflux-deficient E. coli DRC39 – strain DRC39, OD650, 48 h, E. coli filamentation inducers, primary screen (AID 1179).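 Further: screen aims at cell division blockers that make cells filament.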 The conditions noted are these: E. coli DRC39 delta-acrAB growth, higher = more signal, called active from +8 up or from −8 down.
Test [20] can be described thus: viability profiling in RPMI8226 myeloma cells – cell-based, resazurin fluorescence, basal, 24 h, PK04 Diversity Set, profiling panel (AID 1180).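 Further: RPMI8826 multiple myeloma cell line at 5000 cells per well; test concentration not given here.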 The conditions noted are these: higher = more signal.

NADPH oxidase 4 (Homo sapiens), sequence (Q9NPH5 whole entry, looked up): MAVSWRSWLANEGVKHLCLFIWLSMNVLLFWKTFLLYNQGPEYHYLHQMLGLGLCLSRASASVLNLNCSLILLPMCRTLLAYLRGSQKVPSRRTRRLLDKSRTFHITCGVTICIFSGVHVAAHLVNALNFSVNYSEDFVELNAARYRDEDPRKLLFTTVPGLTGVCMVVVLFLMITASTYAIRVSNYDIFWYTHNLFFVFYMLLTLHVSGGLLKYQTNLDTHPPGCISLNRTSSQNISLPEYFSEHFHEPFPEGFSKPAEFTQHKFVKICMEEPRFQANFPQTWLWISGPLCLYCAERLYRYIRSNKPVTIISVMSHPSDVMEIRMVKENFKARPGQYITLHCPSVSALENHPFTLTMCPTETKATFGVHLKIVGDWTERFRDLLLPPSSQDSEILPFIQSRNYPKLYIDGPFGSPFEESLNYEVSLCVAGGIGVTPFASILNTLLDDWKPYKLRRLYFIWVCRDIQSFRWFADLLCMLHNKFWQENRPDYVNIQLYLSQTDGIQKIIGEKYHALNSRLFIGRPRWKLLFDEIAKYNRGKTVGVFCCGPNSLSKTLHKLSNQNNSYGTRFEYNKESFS
NADPH oxidase 5 (Homo sapiens), sequence (Q96PH1 whole entry, looked up): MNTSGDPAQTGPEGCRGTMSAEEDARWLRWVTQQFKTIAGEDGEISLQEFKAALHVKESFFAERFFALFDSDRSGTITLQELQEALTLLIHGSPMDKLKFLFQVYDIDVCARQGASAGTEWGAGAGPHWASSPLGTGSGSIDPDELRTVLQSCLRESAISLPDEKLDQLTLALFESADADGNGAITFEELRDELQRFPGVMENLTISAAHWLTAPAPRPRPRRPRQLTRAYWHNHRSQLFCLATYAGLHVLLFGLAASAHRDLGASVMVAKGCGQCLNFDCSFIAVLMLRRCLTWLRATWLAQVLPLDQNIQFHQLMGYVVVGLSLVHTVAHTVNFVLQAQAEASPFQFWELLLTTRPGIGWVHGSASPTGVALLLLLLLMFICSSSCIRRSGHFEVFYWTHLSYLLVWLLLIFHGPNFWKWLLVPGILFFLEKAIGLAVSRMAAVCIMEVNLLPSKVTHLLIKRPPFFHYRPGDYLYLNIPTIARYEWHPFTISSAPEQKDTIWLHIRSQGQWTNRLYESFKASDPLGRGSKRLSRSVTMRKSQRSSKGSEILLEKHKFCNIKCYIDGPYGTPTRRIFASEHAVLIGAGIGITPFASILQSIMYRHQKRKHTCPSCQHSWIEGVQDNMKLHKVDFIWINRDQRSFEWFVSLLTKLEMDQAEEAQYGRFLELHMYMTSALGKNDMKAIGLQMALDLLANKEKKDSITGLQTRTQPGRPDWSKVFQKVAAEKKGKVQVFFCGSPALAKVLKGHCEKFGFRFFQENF
Dihydroorotate dehydrogenase (quinone), mitochondrial (Plasmodium falciparum (isolate 3D7)), sequence (Q08210 whole entry, looked up): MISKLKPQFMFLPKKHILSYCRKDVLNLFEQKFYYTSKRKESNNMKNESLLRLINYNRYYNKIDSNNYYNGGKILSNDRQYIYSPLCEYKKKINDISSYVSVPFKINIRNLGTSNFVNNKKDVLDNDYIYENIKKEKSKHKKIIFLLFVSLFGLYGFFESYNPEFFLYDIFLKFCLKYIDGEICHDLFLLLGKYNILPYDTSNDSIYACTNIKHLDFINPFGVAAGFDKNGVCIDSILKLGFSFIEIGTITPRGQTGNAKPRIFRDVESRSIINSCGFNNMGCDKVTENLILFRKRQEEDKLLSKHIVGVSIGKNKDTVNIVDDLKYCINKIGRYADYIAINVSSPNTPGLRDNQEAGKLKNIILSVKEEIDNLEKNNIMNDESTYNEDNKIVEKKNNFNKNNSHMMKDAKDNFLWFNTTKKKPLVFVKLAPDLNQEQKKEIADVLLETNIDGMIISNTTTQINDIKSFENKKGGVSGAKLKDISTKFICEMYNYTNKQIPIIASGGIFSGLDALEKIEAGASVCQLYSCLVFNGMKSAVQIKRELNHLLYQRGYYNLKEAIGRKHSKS

On to `C#CCN1C(C(=O)OCC)OC[C@H]1c1ccccc1` (stereo not given in full), for which the z-score in test [1] is 0.918 (inactive); in [2], -0.727; in test [3] it was 0.208; in test [4] it was 0.714; in [5], -0.0851; in test [6], 0.712. In addition, the z-score in test [7] was -0.181; in test [8], 1.06; in [9], 0.842 (inactive); in test [10], 0.297; in test [11] it was -0.316; in [12] it was -0.282 (inactive). The z-score in [13] was 0.513; in [14], -6.25 (inactive); in [15], 1.49 (inactive); in test [17] it was -2.24 (inactive); in test [18], 2.47 (inactive); in [19] it was 0.724 (inactive). This compound returned a z-score in [20] of 0.0912. The composite z-score in [16] is 0.253 (inactive).

Regarding `COCCOC(=O)N1C(=O)[C@@]2(c3cc(C#CCNC(N)=O)ccc31)[C@H](c1ccccc1OCCO)N1[C@H](c3ccccc3)[C@H](c3ccccc3)OC(=O)[C@H]1[C@@H]2C(=O)Nc1nc2ccccc2s1`, the z-score was 1.5 (inactive) in test [1]; 1.25 in [2]; 0.323 in [3]; 1.32 in test [4]; -0.272 in test [5]; -1.56 in test [6]. For the same compound, the z-score was 0.501 in test [7]; -2.92 in test [8]; 1.04 (inactive) in [9]; -1.06 in test [10]; -1.32 in test [11]; 0.627 (inactive) in test [12]. For the same compound, the z-score in test [13] is 0.0177; in [14], -0.267 (inactive); in test [15], 1.22 (inactive); in test [17], 1.17 (inactive); in test [18] it was -0.17 (inactive); in test [19] it was 0.599 (inactive). In [20], the z-score was 1.39. Besides, in test [16], the composite z-score was -0.183 (inactive).

In the case of `O=c1n(-c2ccccc2)c(=O)n2n1CC(COc1ccccc1)=C1[C@@H](CCc3ccccc3)OB(O)C[C@@H]12`, the z-score in test [1] is -0.0712 (inactive); in test [2] it was -1.03; in test [3] it was 1.81; in test [4] it was 0.0728; in test [5] it was -0.28; in test [6], -0.0893. For the same compound, the z-score in [7] is -0.364; in test [8], -0.251; in test [9], 1.31 (inactive); in [10], -0.555; in [11], 0.615; in test [12], -0.665 (inactive). Also, the z-score in test [13] is 0.312; in test [14], -2.19 (inactive); in test [15] it was -0.933 (inactive); in [17], -0.424 (inactive); in test [18], 2.4 (inactive); in [19], 1.4 (inactive). This compound also displayed a z-score in test [20] of -0.672. For the same compound, the composite z-score in test [16] is 0.91 (inactive).

For `C[C@@H](OCc1ccccc1)C1NC(=O)[C@@]23C(=O)N[C@@H](Cc4ccccc4)C2[C@H](C)[C@@]2(C)O[C@H]2C3/C=C/C/C=C\CNC(=O)[C@@H]2CCCN2C1=O` (stereo not given in full), the z-score in test [1] was 0.397 (inactive); in test [2], -0.915; in test [3], 0.791; in [4], 0.812; in test [5] it was 0.11; in test [6] it was -1.11. Besides, the z-score in test [7] is -0.722; in [8], 2.87; in test [9] it was 0.566 (inactive); in [10] it was 0.0782; in test [11] it was 1.19; in test [12], 1.46 (inactive). The z-score in [13] is 0.432; in test [14], -1.9 (inactive); in [15], 0.556 (inactive); in [17], -0.421 (inactive); in test [18], 2.53 (inactive); in test [19] it was 1.66 (inactive). In addition, the z-score in [20] came to 0.685. Moreover, in test [16], the composite z-score was -0.0867 (inactive).
